From ChEMBL document CHEMBL3433997, “St. Jude Leishmania screening dataset” (2016)

target: Solute carrier family 2, facilitated glucose transporter member 1 (Homo sapiens) (UniProt P11166); assay: ST_JUDE_LEISH: Cytotoxicity at 2uM final concentration against transgenic Leishmania Mexicana promastigotes LmGLUT1 that are glucose transport deficient and complemented with the human glucose transporter GLUT1. Activity is measured by DNA content using SYBR green in vitro; type: functional
Sequence (P11166 whole entry): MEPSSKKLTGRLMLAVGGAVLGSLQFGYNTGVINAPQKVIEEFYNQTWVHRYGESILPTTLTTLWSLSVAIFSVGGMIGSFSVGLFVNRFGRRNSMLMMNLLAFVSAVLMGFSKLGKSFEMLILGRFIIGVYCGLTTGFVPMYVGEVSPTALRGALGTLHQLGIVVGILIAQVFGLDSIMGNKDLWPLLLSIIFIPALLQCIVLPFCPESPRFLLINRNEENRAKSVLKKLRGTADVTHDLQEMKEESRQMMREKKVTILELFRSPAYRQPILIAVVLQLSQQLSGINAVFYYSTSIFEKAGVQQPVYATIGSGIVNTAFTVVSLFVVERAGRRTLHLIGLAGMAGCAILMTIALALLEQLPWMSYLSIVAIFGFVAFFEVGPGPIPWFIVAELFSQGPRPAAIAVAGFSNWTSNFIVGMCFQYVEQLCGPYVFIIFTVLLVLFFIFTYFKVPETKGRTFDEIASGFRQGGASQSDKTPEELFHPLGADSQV

Structure (SMILES) | inhibition
CC(C)(C)c1ccc2[nH]c(-c3ccc(C(=O)NC4CCN(Cc5ccccc5)CC4)s3)nc2c1 | 3.39%
Cc1ccc2c(Cl)c(C(=O)N3CCCc4ccccc43)sc2c1 | 5.28%
Cc1cccc2nc(-c3ccc(-c4cccc(NC(=O)c5ccncc5)c4)cc3)[nH]c12 | 0.03%
Cc1cc(NCCC(=O)NCCOc2ccccc2)nc(NCCc2ccccc2)n1 | 7.78%
CCCN1CCN(CCCNC(=O)c2cc3c(-c4ccc(Cl)cc4)nn(C)c3s2)CC1 | 18.3%
Cc1ccc(C)c(Cn2ccc3nc(Cl)nc(Cl)c32)c1 | 7.99%
O=C(NCCc1ccc(F)cc1)c1ccc(N2CCN(c3ccncc3)CC2)nc1 | 2.72%
Cc1ccoc1C(=O)Nc1cccc(-c2cccc(-c3nc4cc(C(F)(F)F)ccc4[nH]3)c2)c1 | 3.75%
c1ccc2oc(-c3cc4ccncc4cc3OC3CCNCC3)cc2c1 | -1.3%
O=C(NCCCCCN1CCCN(C(=O)Nc2ccc(F)c(C(F)(F)F)c2)CC1)C1CC1c1ccc(Cl)c(Cl)c1 (stereo not given) | 2.53%
COc1cc(Cc2cnc(N)nc2N)ccc1OCc1csc(-c2ccc(Cl)cc2)n1 | 10%
CCn1c(SCC(=O)Nc2cc(C(F)(F)F)ccc2Cl)nc2ccccc2c1=O | 1.69%
CN(C)CCNC(=O)c1cccc(-c2cnc3ccc(NCc4ccc(Cl)c(Cl)c4)nn23)c1 | 8.3%
CC(C)Cc1cn(-c2nc(-c3nc4ccccc4[nH]3)cs2)c2ccncc12 | 4.69%
CCCCSc1c(CNCCCCCCNCc2ccc3ccccc3c2SCCCC)ccc2ccccc12 | 10.7%
COc1ccc(CN2CCCN(Cc3cccc(C(=O)Nc4ccc(C(C)(C)C)cc4)c3)CC2)cc1 | 7.71%
Cc1cc(N[C@@H](Cc2ccccc2)C(=O)NCCOc2ccccc2)nc(NCC2CCCCC2)n1 | 6%
COc1ccc2[nH]c(C)cc(=NN=Cc3cccc(Cl)c3)c2c1 | -0.18%
COc1ccc2c(NCCc3ccccc3)cc(-c3ccccc3)nc2c1 | 9.93%
CC(C)Oc1ccc(C=CC(=O)Nc2noc3ccccc23)cc1 | 2.56%

Structure (SMILES) | inhibition
O=C(Nc1ccc(Cl)cc1C(=O)Nc1cccc(F)c1)c1ccc([N+](=O)[O-])cc1 | 0.5%
N=C(N)c1ccc(Nc2nccc(Nc3nc(-c4ccccc4)cs3)n2)cc1 | 0.38%
COc1ccc(-c2ncnc(C(F)(F)F)c2-c2ccc(Cl)cc2)c(O)c1 | 3.19%
COc1ccc(CN2CCN(CC(=O)Nc3cc(Cl)ccc3-n3cncn3)CC2)cc1F | -1.01%
O=C(/C=C/c1ccc(I)cc1)NCCCCCN1CCC(c2c[nH]c3ccc(O)cc23)CC1 | 1.49%
CCCNC(=O)Nc1cc2cc(-c3cccc(CN4CCCCC4)c3)ccc2n2c(C)nnc12 | 0.33%
C[C@H](Cc1ccc(OCCCCCOc2ccc(C[C@@H](C)NC[C@H](O)c3cccc(Cl)c3)cc2)cc1)NC[C@H](O)c1cccc(Cl)c1 | 106%
Clc1nc(Cl)c2c(ccn2Cc2ccccc2)n1 | 1.47%
CC(C)CNCc1cccc(-c2ccc(CN(CCCN3CCN(C)CC3)C(=O)/C=C/c3ccccc3)cc2)c1 | 2.92%
CC(=O)NCCNc1nccc(N2CCc3ncnc(Nc4ccc(OCc5cccc(F)c5)c(Cl)c4)c3C2)n1 | 0.07%
CC(=O)c1ccc(NC(=O)Nc2ccc(N(C)c3ccnc(Nc4cccc(CS(C)(=O)=O)c4)n3)cc2)cc1 | -0.18%
Cc1[nH]c2ccc(NS(C)(=O)=O)cc2c1C1CCN(CCC2CCN(C(=O)/C=C/c3ccc(Cl)c(Cl)c3)CC2)CC1 | -0.38%
CC(=O)Nc1ccc(C(=O)Nc2ccc(-c3cccc(-c4nc5cc(F)ccc5[nH]4)c3)cc2)cn1 | 0.13%
Cc1cccc2nc(-c3cccc(-c4cccc(CNCc5ccc(S(C)(=O)=O)cc5)c4)c3)[nH]c12 | 1.64%
O=C1Nc2ccc3ncccc3c2/C1=C/Nc1ccc(N2CCN(CCO)CC2)cc1 | 2.74%
N#Cc1cncc(-c2nc3c(N4CCC(Cc5ccccc5)CC4)cccc3n2C2CCNC2)c1 (stereo not given) | -0.31%
CCOc1ccc(OCCCON2C(=N)N=C(N)NC2(C)C)cc1 | 1.93%
COc1ccc(C=NN=c2cc(C)[nH]c3c(C)cccc23)c2ccccc12 | 1.53%
CC(C)C[C@H]1c2[nH]c3ccc(Cl)cc3c2CCN1C(=O)CCc1ccccc1 | 3.74%
O=C(Nc1cccc(CN2CCCN(Cc3ccccc3)CC2)c1)c1ccc(-c2ccccc2)cc1 | 3%

target: Hexose transporter 1 (Plasmodium falciparum) (UniProt O97467); assay: ST_JUDE_LEISH: Cytotoxicity at 2uM final concentration against transgenic Leishmania Mexicana promastigotes LmPfHT that are glucose transport deficient and complemented with the Plasmodium falciparum hexose transporter. Activity is measured by DNA content using SYBR green in vitro; type: functional

Structure (SMILES) | inhibition
CC(C)(C)c1ccc2[nH]c(-c3ccc(C(=O)NC4CCN(Cc5ccccc5)CC4)s3)nc2c1 | 2.69%
Cc1ccc2c(Cl)c(C(=O)N3CCCc4ccccc43)sc2c1 | 3.86%
Cc1cccc2nc(-c3ccc(-c4cccc(NC(=O)c5ccncc5)c4)cc3)[nH]c12 | -0.47%
Cc1cc(NCCC(=O)NCCOc2ccccc2)nc(NCCc2ccccc2)n1 | 5.18%
CCCN1CCN(CCCNC(=O)c2cc3c(-c4ccc(Cl)cc4)nn(C)c3s2)CC1 | 17.4%
Cc1ccc(C)c(Cn2ccc3nc(Cl)nc(Cl)c32)c1 | 5.11%
O=C(NCCc1ccc(F)cc1)c1ccc(N2CCN(c3ccncc3)CC2)nc1 | 0.74%
Cc1ccoc1C(=O)Nc1cccc(-c2cccc(-c3nc4cc(C(F)(F)F)ccc4[nH]3)c2)c1 | 1.86%
c1ccc2oc(-c3cc4ccncc4cc3OC3CCNCC3)cc2c1 | -3.57%
O=C(NCCCCCN1CCCN(C(=O)Nc2ccc(F)c(C(F)(F)F)c2)CC1)C1CC1c1ccc(Cl)c(Cl)c1 (stereo not given) | 2.1%
COc1cc(Cc2cnc(N)nc2N)ccc1OCc1csc(-c2ccc(Cl)cc2)n1 | 11.7%
CCn1c(SCC(=O)Nc2cc(C(F)(F)F)ccc2Cl)nc2ccccc2c1=O | 3.62%
CN(C)CCNC(=O)c1cccc(-c2cnc3ccc(NCc4ccc(Cl)c(Cl)c4)nn23)c1 | 8.99%
CC(C)Cc1cn(-c2nc(-c3nc4ccccc4[nH]3)cs2)c2ccncc12 | 6.3%
CCCCSc1c(CNCCCCCCNCc2ccc3ccccc3c2SCCCC)ccc2ccccc12 | 5.83%
COc1ccc(CN2CCCN(Cc3cccc(C(=O)Nc4ccc(C(C)(C)C)cc4)c3)CC2)cc1 | 5.46%
Cc1cc(N[C@@H](Cc2ccccc2)C(=O)NCCOc2ccccc2)nc(NCC2CCCCC2)n1 | 6.54%
COc1ccc2[nH]c(C)cc(=NN=Cc3cccc(Cl)c3)c2c1 | 4.08%
COc1ccc2c(NCCc3ccccc3)cc(-c3ccccc3)nc2c1 | 10.8%
CC(C)Oc1ccc(C=CC(=O)Nc2noc3ccccc23)cc1 | 3.16%

Structure (SMILES) | inhibition
O=C(Nc1ccc(Cl)cc1C(=O)Nc1cccc(F)c1)c1ccc([N+](=O)[O-])cc1 | 0.92%
N=C(N)c1ccc(Nc2nccc(Nc3nc(-c4ccccc4)cs3)n2)cc1 | 0.47%
COc1ccc(-c2ncnc(C(F)(F)F)c2-c2ccc(Cl)cc2)c(O)c1 | 3.07%
COc1ccc(CN2CCN(CC(=O)Nc3cc(Cl)ccc3-n3cncn3)CC2)cc1F | 1.82%
O=C(/C=C/c1ccc(I)cc1)NCCCCCN1CCC(c2c[nH]c3ccc(O)cc23)CC1 | 1.64%
CCCNC(=O)Nc1cc2cc(-c3cccc(CN4CCCCC4)c3)ccc2n2c(C)nnc12 | 1.3%
C[C@H](Cc1ccc(OCCCCCOc2ccc(C[C@@H](C)NC[C@H](O)c3cccc(Cl)c3)cc2)cc1)NC[C@H](O)c1cccc(Cl)c1 | 104%
Clc1nc(Cl)c2c(ccn2Cc2ccccc2)n1 | 0.9%
CC(C)CNCc1cccc(-c2ccc(CN(CCCN3CCN(C)CC3)C(=O)/C=C/c3ccccc3)cc2)c1 | 3.29%
CC(=O)NCCNc1nccc(N2CCc3ncnc(Nc4ccc(OCc5cccc(F)c5)c(Cl)c4)c3C2)n1 | -2.13%
CC(=O)c1ccc(NC(=O)Nc2ccc(N(C)c3ccnc(Nc4cccc(CS(C)(=O)=O)c4)n3)cc2)cc1 | 0.54%
Cc1[nH]c2ccc(NS(C)(=O)=O)cc2c1C1CCN(CCC2CCN(C(=O)/C=C/c3ccc(Cl)c(Cl)c3)CC2)CC1 | -1.33%
CC(=O)Nc1ccc(C(=O)Nc2ccc(-c3cccc(-c4nc5cc(F)ccc5[nH]4)c3)cc2)cn1 | 1.66%
Cc1cccc2nc(-c3cccc(-c4cccc(CNCc5ccc(S(C)(=O)=O)cc5)c4)c3)[nH]c12 | 0.32%
O=C1Nc2ccc3ncccc3c2/C1=C/Nc1ccc(N2CCN(CCO)CC2)cc1 | 2.28%
N#Cc1cncc(-c2nc3c(N4CCC(Cc5ccccc5)CC4)cccc3n2C2CCNC2)c1 (stereo not given) | -0.39%
CCOc1ccc(OCCCON2C(=N)N=C(N)NC2(C)C)cc1 | 0.06%
COc1ccc(C=NN=c2cc(C)[nH]c3c(C)cccc23)c2ccccc12 | 1.31%
CC(C)C[C@H]1c2[nH]c3ccc(Cl)cc3c2CCN1C(=O)CCc1ccccc1 | 2.53%
O=C(Nc1cccc(CN2CCCN(Cc3ccccc3)CC2)c1)c1ccc(-c2ccccc2)cc1 | 4.14%
